# Experimental data from ChEMBL document CHEMBL3988442, “University of Dundee, Small-Polar-MMV Screening Library” (2021).
# The whole screen tested about 48,000 compounds, of which about 13,000 (27%) showed an effect of 50% or more. The list shows a part of the results.
# System: Wolbachia pipientis
# Assay: Anti-Wolbachia Cell-Based Screen
# Type: functional
# Parameters: scale not given: in the data most compounds retested in dose-response had high values
# Conditions: 5 µM
row,Structure (SMILES),Percent Effect [%]
1,CN(C)Cc1cnc(C2CN(C(=O)c3ccccc3Cl)CCO2)[nH]1 (stereo not drawn),174.9
2,Cc1nc(O)cc(C2CCCN2CCO)n1 (stereo not drawn),112.5
3,CCC[C@]12CN3C[C@](CCC)(CN(C1)C3c1[nH]c(=O)[nH]c(=O)c1C)C2=O (stereo partly drawn),113.9
4,Cc1ccc(C(=O)N2CCN(Cc3nc(C(C)C)no3)CC2)c(=O)[nH]1,-11.93
5,COC(=O)C1CCN(c2cncc(-n3nc(C)cc3C)n2)CC1,-8.177
6,Cc1nn(C)cc1-c1ccnc(N(C)Cc2ccon2)n1,9.555
7,CCN(Cc1ccoc1)c1ncc(S(N)(=O)=O)s1,-17.75
8,Cc1nc(CN2CCOC(CNc3cccnn3)C2)cs1 (stereo not drawn),-1.722
9,COC(C)(C)C(=O)N1Cc2cnc(C(C)(C)C)nc2C1,5.24
10,CCCNC(=O)c1cc2c(nc1O)CCC(C)C2 (stereo not drawn),4.186
11,Cc1cccc(CS(=O)(=O)CC(=O)N(C)Cc2ccccc2F)c1,-4.083
12,CC(=O)N(Cc1noc(C2CC2)n1)C1CCN(Cc2ccccn2)C1 (stereo not drawn),122.2
13,CC(NC(=O)N1CCc2ccccc2C1)c1nncn1C (stereo not drawn),-2.02
14,Cc1nc2c(c(NCC(O)c3ccccc3Cl)n1)CCNCC2 (stereo not drawn),-5.653
15,COCCNC(=O)c1ccc(NCc2c(C)noc2C)cc1Cl,99.6
16,O=S1(=O)CCC(c2nnc(-c3cnc4onc(C5CC5)c4c3)o2)C1 (stereo not drawn),-6.363
17,Cc1cccc(C(=O)Nc2ccc(OC3CCN(C)CC3)cc2)c1,-4.145
18,Cc1nc(CN2CCN(C(=O)c3c(C)noc3C)CC2)cs1,-5.34
19,O=C(NCc1cc2n(n1)CCCNC2)C1(c2ccccc2)CCCCC1,0.555
20,CC1CCCN(Cc2c(C3CCOCC3)[nH]c3ncccc23)C1 (stereo not drawn),-13.09
21,CN(C)CCCn1ccnc1C1CCN(c2cccc(C(=O)O)n2)CC1,-0.5716
22,Cc1ccc2c(c1)C(NCc1nccn1Cc1ccccc1)CCCO2 (stereo not drawn),-18.78
23,CC(=O)N[C@@H]1CN(Cc2ccccc2-n2cccn2)C[C@H]1C(C)C,1.725
24,Cc1nn(C)c(Cl)c1C1CCCN1C(=O)c1cc[nH]n1 (stereo not drawn),-2.963
25,Cc1cnn(CCNCc2csc(-c3cccs3)n2)c1,-4.856
26,COC(=O)C(C)N(Cc1cc(=O)n(C)c(=O)n1C)C1CC1 (stereo not drawn),5.049

row,Structure (SMILES),Percent Effect [%]
1,CCCc1nc(CN2CCCC(Cn3cncn3)C2)no1 (stereo not drawn),15.71
2,CNC(=O)NC(=O)CSC(C)c1ccccc1F (stereo not drawn),-20.44
3,OCC1(O)CCN(Cc2noc(-c3ccccc3)n2)CC1,112.4
4,COc1c(C2CCCN2C(=O)c2cccn2C)c(C)nn1C (stereo not drawn),-5.9
5,CCC1CN(CCC(=O)N(C)C)CCN1CCOC (stereo not drawn),-4.079
6,CC(C)S(=O)(=O)NCC1CCCN(C(=O)c2ccc(Cl)cc2)C1 (stereo not drawn),-24.01
7,COc1ccc(CN2Cc3nnn(C)c3C(COCCN(C)C)C2)cc1.O=C(O)C(F)(F)F.O=C(O)C(F)(F)F (stereo not drawn),106.7
8,CC(=O)Nc1cc(-c2cccc(F)c2F)n[nH]1,88.91
9,NC(=O)c1cccc(CC2CCN(C(=O)CO)C2)c1 (stereo not drawn),-21.34
10,Cc1cc(-c2ccccc2)nc(C2CCCN2S(C)(=O)=O)n1 (stereo not drawn),91.07
11,CCS(=O)(=O)N1CCC(C(=O)NC(Cc2ccsc2)c2nccs2)CC1 (stereo not drawn),102.7
12,COc1cnc(N2C[C@@H](CN3CCOCC3)C[C@H](CO)C2)nc1,15.13
13,O=C(Cc1ccccc1)NCCNCc1cccc(O)c1,87.97
14,CC(=O)N1CCN(C(=O)c2cnc(OC(C)C)c(Cl)c2)CC1,-40.95
15,COc1c(C2CCCN2CC(=O)NCc2ccccn2)c(C)nn1C (stereo not drawn),101.4
16,O=C(c1cnccn1)N1CCN2C[C@H](OCc3ccccn3)C[C@H]2C1,1.808
17,CC(NC(=O)NCCCOC1CCCCC1)c1nncn1C (stereo not drawn),12.39
18,COCC1CN(CC2CC2)Cc2ncn(CC3CC3)c21 (stereo not drawn),123
19,COc1ccc(NC(C)=O)cc1OCc1cccnc1,0.9629
20,CCc1nccn1CCC(=O)N1CCN(c2ccccc2C)CC1C (stereo not drawn),0.5766
21,CCCc1n[nH]c(C2CN(C(=O)c3cccc4[nH]ncc34)CCO2)n1 (stereo not drawn),117.3
22,Cc1ccc(CN2CCC(c3nnc(CN4CCCCC4)n3C)CC2)o1,-6.981
23,Cc1nc(N2CCC3(CCCN(CC4CC4)C3=O)C2)c2sccc2n1 (stereo not drawn),-31.46
24,N#Cc1cccc(NC2CC(=O)N(CCCc3ccccc3)C2)n1 (stereo not drawn),-4.151
25,CN(C)C(=O)N1CCn2c(Cn3cccn3)cnc2C1,-38.04
26,COCCN1CCOCC12CCN(c1cnccn1)CC2.O=C(O)C(F)(F)F,110.8

row,Structure (SMILES),Percent Effect [%]
1,Cn1cccc1C(=O)NCc1cn2c(n1)CN(CC1CCOC1)CC2 (stereo not drawn),-25.14
2,CCCC(NC(=O)c1ccccn1)c1nnc2ccccn12 (stereo not drawn),4.889
3,Cc1cnn(CC2CN(Cc3nccn3C)CCO2)c1 (stereo not drawn),-4.713
4,COc1c(C)cnc(CN(C)C(=O)c2cccnc2N(C)C)c1C,-5.056
5,CC(=O)Nc1ccc(Cl)c(C(=O)N(C)Cc2nc(C)c[nH]2)c1,-7.642
6,CCCN(CCC)C(=O)c1sc(C)nc1C,-0.04444
7,O=C(O)CCc1cc2n(n1)CCCN(C(=O)c1cc3ccccc3s1)C2,6.416
8,NC(=O)COc1cccc(C(=O)Nc2cnc3n2CCCC3)c1,11.29
9,c1ccc2[nH]c(C3CCN(Cc4noc(C5CC5)n4)CC3)cc2c1,-4.924
10,CCCN(CC1COc2ccccc2O1)C(=O)c1ncoc1CC (stereo not drawn),-65.56
11,CN(C)C(=O)N1CCN(CCCc2ccccc2)[C@H]2CS(=O)(=O)C[C@H]21,-9.893
12,Cc1nn(CC(=O)n2cccn2)c(C)c1I,112.6
13,CCc1noc(CN2CCC(C(=O)Nc3cnn(CC)c3)CC2)n1,82.9
14,CC(C)c1nnc2n1CCN(CCCS(=O)(=O)c1ccccc1)C2,-6.679
15,O=S1(=O)COCCN1Cc1ccc(Cl)c(F)c1,-18.76
16,Cc1ccc(C(=O)N(C)CC(=O)NCC(F)(F)F)cn1,99.88
17,O=C(Nc1ccc2c(c1)OC1(CCCCC1)O2)c1ccc(=O)[nH]n1,13.01
18,Cc1ccc(C2(CN3CCN(Cc4cncn4C)CC3)CC2)cc1.Cl,158.8
19,CSC1(CNc2ncc(Br)cn2)CCOCC1,-8.791
20,N#CCCN(CC1CCOC1)Cn1ccc(-c2cccs2)n1 (stereo not drawn),-0.2132
21,CSCC(C)(O)CNc1ncccc1C(F)(F)F (stereo not drawn),8.156
22,Cn1ccc(C(=O)N2CCC3(CCC(=O)N(C4CCCC4)C3)CC2)n1,5.203
23,Cc1nc(CN2C(=O)COC3(CCN(Cc4ccco4)CC3)C2C)cs1.O=C(O)C(F)(F)F (stereo not drawn),-6.139
24,Cc1ccn(CCNc2ncnc3c2CCN(S(C)(=O)=O)CC3)n1,5.573
25,CN1CCN(C(=O)[C@@H]2CCO[C@@H]3CCN(c4ncccn4)C[C@@H]32)CC1,-8.422
26,Cc1c[nH]c(CN(C)C(C(=O)O)c2c(F)cccc2Cl)n1 (stereo not drawn),11.8

row,Structure (SMILES),Percent Effect [%]
1,Cc1cc(C)n(CCC(=O)N2CCCC(n3cncn3)C2)n1 (stereo not drawn),-3.067
2,COC(=O)CCc1c(C)nc2cc(O)nn2c1C,10.93
3,Cc1ncsc1C(=O)N1CCN(Cc2cscn2)CC1,129.9
4,CC(C)NC(=O)C1CCc2nnc(C(C)(C)C)n21 (stereo not drawn),100.1
5,O=C(NCC(O)c1ccc(F)cc1F)c1cccnc1O (stereo not drawn),-11.89
6,Cc1ccc(C(=O)O)cc1-c1cccc(C(C)N(C)C)c1 (stereo not drawn),-7.98
7,Cc1nccc([C@H]2C[C@@H]3CCN(S(=O)(=O)C4CC4)C[C@H]3O2)n1,101.1
8,COc1cccc(Cn2c(=O)n(C)c(=O)c3sccc32)c1,-18.58
9,Cc1ccc(C(=O)Nc2cc(F)ccc2OCC2CCCO2)cn1 (stereo not drawn),-10.64
10,CCN(C)C[C@@H]1CN(S(=O)(=O)c2ccc(OC)cc2)C[C@@H]1CO,9.662
11,Cc1ccccc1CNC(=O)CNc1ccc(OC2CCOC2)cc1 (stereo not drawn),97.09
12,Cn1ccnc1CN1C[C@@H](F)[C@@H](OCc2nc3cnccc3[nH]2)C1,4.118
13,CC(C)CN(C)c1ccc(C(=O)N2CCCC2c2cnn(C)c2)cn1 (stereo not drawn),-4.627
14,O=C(COC1CCCCC1)Nc1ccn(Cc2cccnc2)n1,3.333
15,Cc1ncccc1OC1(C(=O)NCCc2ccccn2)CCNCC1,-3.101
16,CCC(=O)N1CCCCC1c1nc(O)c2c(n1)CN(C(C)=O)CC2 (stereo not drawn),111
17,CCCc1n[nH]c(C2CN(C(=O)c3cccc4cn[nH]c34)CCO2)n1 (stereo not drawn),108.2
18,CCOc1ccc(C(=O)N(CCOC)Cc2c(C)nn(CC)c2C)o1,-1.11
19,OC(CN(Cc1ccccc1)Cc1cccnc1)c1ccco1 (stereo not drawn),-6.799
20,CN(Cc1nc(Cc2cccc(C(F)(F)F)c2)no1)C(C1CC1)C1CC1,104.1
21,COCC(=O)N[C@H]1C[C@@H](Cc2cc(CN3CCCCC3)on2)C1(C)C,11.93
22,O=C(O)c1coc(COc2cccc3cnccc23)n1,-2.104
23,CS(=O)(=O)CCNCc1ccc(OCc2cscn2)cc1,-7.403
24,CC(C)(C)c1cnc(CNCC2CCCN2c2cccnn2)o1 (stereo not drawn),10.11
25,COCc1ncn2c1CN(S(=O)(=O)c1cccc(F)c1)CC2,-3.986
